Bioassay records from PubChem BioAssay.
Pf Dd2 growth – Plasmodium falciparum Dd2 growth inhibition; P. falciparum Dd2 growth, SYBR Green, 72 h; actives 4.3% (n = 120,000); AID 1347417; Potency, µM (series often up to 28.9 µM), actives largely listed as inhibitors; active = well fitted inhibition curve with a large enough effect; also: nearly all actives have a fitted effect of over 65% in size
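Readout: SYBR Green fluorescence, 485 nm excitation, 535 nm emission, after ~16 h lysis at 37C. Before that, Dd2-infected red cells (2.5% hematocrit) grew 72 h with compound, 29 uM top final concentration.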
Hits are given with their value; n = inactive; [ ] = dose if it differs, or a comment. Shown is part of a subset that was picked to be rich in hits.

SMILES	Pf Dd2 growth
CCN(CC1CCN(C2CCN(C)CC2)CC1)C(=O)c1ccc(-c2ccccc2)cc1	12.6µM
CCCc1nnc(NC(=O)C2c3ccccc3C(=O)N(CCOC)C23CCCCC3)s1 (stereo not drawn)	10µM
Cc1cnc(CC2CCCN(C(=O)c3cccnc3)C2)n1Cc1ccc(F)cc1 (stereo not drawn)	n
O=C(Cc1c[nH]c2ncc(-c3cccnc3)cc12)NCc1cccc(F)c1	6.31µM
Cc1cnc(CC2CCN(C(=O)C(C)c3ccccc3)CC2)n1Cc1ccc(F)cc1 (stereo not drawn)	2.2µM
CCOC(=O)c1cc(-c2ccccc2)n(CCC(=O)NCc2ccccc2Cl)c1C	n
Cc1cc(C)cc(NC(=O)c2ccc3c(c2)N(C)C2CCCCCN2C3=O)c1 (stereo not drawn)	n
COCC(=O)NC[C@@H]1CC[C@H]2C[C@@H]1C2(C)C	n
CC(C)NC(=O)CCC[C@@H]1[C@H]2CCCN3CCC[C@@H](CN1Cc1ccccc1)[C@@H]23	n
COc1cccc(-c2nnc(SCC(=O)N(C)C3CCCCC3)o2)c1	n
CN1CCc2c([nH]c3ccccc23)C12CCN(C(=O)Cc1cccnc1)CC2	n
CSCC[C@H](N)C(=O)N1CCC2(CCC(=O)N(Cc3ccccc3)C2)CC1	n
COc1cc2c(cc1CCc1ccccc1)N([S+](=O)([O-])c1ccc3c(c1)CCO3)CC21CCN(C(C)=O)CC1	10µM
Cc1ccc(C(=O)N2CC[C@@H]3CN(S(C)(=O)=O)[C@@H]3C2)c(=O)[nH]1	n
CCc1ccc(NC(=O)Cn2ccn3nc4c(c3c2=O)CCCCC4)cc1	n
CCC1CN(C(=O)c2cnn(C)c2)CCC(=O)N1Cc1ccccc1 (stereo not drawn)	n
Cc1cnc(CC2CCN(C(=O)C3CCOC3)CC2)n1Cc1ccc(F)cc1 (stereo not drawn)	n
CCCCCCN(CCC(=O)NCCOC)C(=O)c1ccoc1	n
CCN1CCN(c2nc3c(s2)CN(C(=O)COC)CC3)CC1	n
Cc1ccc(NC(=O)N2CCC(CCNC(=O)C3CC3)CC2)cc1	n
CCCN1CCc2[nH]cnc2C12CCN(C(=O)c1cnn3ccccc13)CC2	n
O=[S+]1([O-])NCC2(CCN(Cc3ccc(F)cc3)C2)Nc2ccccc21 (stereo not drawn)	n
CN(Cc1cccc(C(F)(F)F)c1)C(=O)C(C)(C)C	n
CN(Cc1cccc(C(F)(F)F)c1)C(=O)c1ccccc1	n
COC(=O)c1c(-c2ccc(Cl)cc2)noc1N1CCN(c2ccc(F)cc2)CC1	n
SMILES	Pf Dd2 growth
CCOc1ccc(CN(CCc2ccc3c(c2)OCO3)Cc2ccc(CC)cc2)cc1	n
CCC(=O)C1=C(c2cccc([N+](=O)[O-])c2)N(C(=O)CC)n2c(nnc2-c2ccccc2)S1	1.1µM
N[C@@H]1CCN(Cc2ccccc2OCc2ccc(Cl)cc2)C[C@H]1O	4.47µM
CCN1c2cc(C(=O)NCc3ccccc3)ccc2C(=O)N2CCCCC21 (stereo not drawn)	n
CCOC(=O)C1CCCN(C(=O)C2CC(c3ccc(CC)cc3)CN(C(=O)c3ccoc3)C2)C1 (stereo not drawn)	1.1µM
Cc1ccc(CNC(=O)c2ccc3c(c2)N(C)C2CCCCCN2C3=O)cc1C (stereo not drawn)	n
COc1ccc(C[C@H](NC(=O)C2=C[C@@H](NC(=O)CC3(CC(=O)O)CCCC3)[C@@H](O)[C@H](O)C2)C(N)=O)cc1	n
COc1ccc(CN2C(=O)[C@@H]3C[C@@H](CN3Cc3ccccc3)Oc3ccccc32)cc1	n
Cc1cnc(C2CCC2)n1CC1CCN(C(=O)Cc2cccnc2)CC1	n
O=[S+]1([O-])NCC2(CCN(Cc3cccc4ccccc34)C2)Nc2ccccc21 (stereo not drawn)	12.6µM
Brc1ccc2nc(-c3ccccc3)c(Nc3ccc4c(c3)OCO4)n2c1	n
CCc1cccc(NC(=O)c2ccc3c(c2)N(C)C2CCCN2C3=O)c1 (stereo not drawn)	n
CN1c2cc(C(=O)Nc3cccc(F)c3)ccc2C(=O)N2CCCCC21 (stereo not drawn)	n
CC(C)n1c(C2CCCN(C(=O)C3CC3)C2)nn(C)c1=O (stereo not drawn)	n
O=C(Cn1ccn2nc(-c3ccccc3)c(CO)c2c1=O)NCc1ccccc1Cl	n
Cn1cc(-c2cnc3[nH]cc(CC(=O)Nc4ccccc4Cl)c3c2)cn1	n
COCCN1C(=O)c2ccccc2C(C(=O)Nc2nncs2)C12CCCCC2 (stereo not drawn)	n
CN(C)C(=O)c1nc(-c2ccc(Cl)cc2Cl)c2ccccn12	n
COc1ccc(-c2nc(C3CC3)nc3c2CCN(C(=O)c2ccc4c(c2)OCO4)CC3)cc1	11µM
COc1ccc(CN2C(=O)[C@@H]3C[C@@H](CN3C3CCN(C)CC3)Oc3ccccc32)cc1	10µM
Cn1ccnc1CN1C(=O)CO[C@H]2CN(C(=O)c3cccnc3)C[C@H]21	n
Cc1cnc(CC2CCCNC2)n1Cc1ccc(F)cc1 (stereo not drawn)	n
NC(=O)[C@@H]1CN(C(=O)c2ccoc2)C[C@H]1COc1ccccc1	n
COc1ccccc1CCNC(=O)C1CC(c2ccc(F)c(C)c2)CN(C(=O)C2CC2)C1 (stereo not drawn)	n
CN1CCc2c([nH]c3ccccc23)C12CCN(S(=O)(=O)c1cccnc1)CC2	4.5µM
SMILES	Pf Dd2 growth
CCN1c2cc(C(=O)Nc3cccc(C)c3)ccc2C(=O)N2CCCCC21 (stereo not drawn)	n
CN1CCN(c2nc3c(c(=O)[nH]2)CCN(Cc2ccc(F)cc2F)CC3)CC1	n[5.79 µM]
CN1C(=O)CCC2(CNC(=O)c3nn(C)c4ccccc34)CCCC=C12 (stereo not drawn)	n
O=C(c1ccc(F)c(Cl)c1)N1CC(CO)C2(CCNCC2)C1 (stereo not drawn)	n
COCCN1C(=O)c2ccccc2C(C(=O)Nc2nnc(C)s2)C12CCCCC2 (stereo not drawn)	n
CCN1c2cc(C(=O)NCc3ccc(C)cc3)ccc2C(=O)N2CCCCCC21 (stereo not drawn)	n
CCc1ccc(CNC(=O)c2cc3cn(C4CCCC4)cc3s2)cc1	n
CCc1cc(=O)n(CC(=O)Nc2ccc(OC)c(OC)c2)c(-c2ccccc2)n1	n
O=C(Cc1c[nH]c2ncc(-c3cccnc3)cc12)NCCc1ccccc1	n
O=C(CCc1ccccc1)Nc1ccc([C@@H](O)[C@H]2COCC(=O)N2Cc2ccncc2)cc1	n
CC(=O)C1=C(c2cccc([N+](=O)[O-])c2)N(C(C)=O)n2c(nnc2-c2ccc(C)cc2)S1	n
CCc1cccc(NC(=O)c2ccc3c(c2)N(CC)C2CCCCCN2C3=O)c1 (stereo not drawn)	5.62µM
O=C(C1CC1)N1CCCN(Cc2ccc3c(c2)OCO3)c2ccccc21	8.9µM
COc1ccccc1CCNC(=O)Cn1nc2c(cc1=O)CCCC2	n
CCOc1ccc(NCc2cccn2-c2nnc(N3CCC(C(=O)NCc4cccc(OC)c4)CC3)s2)cc1	n
CCN1c2cc(C(=O)Nc3ccc(C)c(Cl)c3)ccc2C(=O)N2CCCC21 (stereo not drawn)	n
Cc1cnc(CC2CCN(C(=O)NC(C)C)CC2)n1Cc1ccc(F)cc1	n
